Most compounds without a hit are left out; they make up all but 2.6% or so of the library.
BaF3 parental – reduces parental Ba/F3 cell viability, JAK2V617F counter-screen; CellTiter-Glo ATP luminescence; inhibition, % at 5.6 µM; 1.1% of 220,000 active; AID 1486;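 active = inhibition above a per-campaign cutoff, the mean inhibition of all tested compounds plus 3 SD, cut at about 27% in these data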;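 note: 0% = DMSO wells and 100% = JAK Inhibitor I control wells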
GPR7 antag – human neuropeptides B/W receptor 1 antagonism; GPR7-expressing cells, fluorescence antagonist assay; inhibition, % at 4.4 µM; 1.1% of 290,000 active; AID 1861; in the data active = inhibition above about 16%, passing the limit was not always enough;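 note: cells stimulated with the agonist NPW; 0% = agonist with vehicle and 100% = vehicle without agonist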
Target sequence (P48145 whole entry, looked up): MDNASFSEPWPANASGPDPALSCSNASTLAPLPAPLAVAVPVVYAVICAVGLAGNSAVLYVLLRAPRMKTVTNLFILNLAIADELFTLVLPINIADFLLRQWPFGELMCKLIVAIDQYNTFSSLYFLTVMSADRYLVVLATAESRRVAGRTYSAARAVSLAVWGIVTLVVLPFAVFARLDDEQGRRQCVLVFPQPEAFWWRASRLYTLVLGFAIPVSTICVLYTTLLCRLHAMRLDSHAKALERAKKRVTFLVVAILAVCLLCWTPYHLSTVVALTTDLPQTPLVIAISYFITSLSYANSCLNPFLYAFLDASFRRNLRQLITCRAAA
Ba/F3 V617F tox – reduce viability of Ba/F3 cells dependent on JAK2V617F | Ba/F3 EpoR-JAK2V617F viability, ATP luminescence | inhibition, % at 5.6 µM | 1.1% of 220,000 active | AID 1446;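 active = inhibition above the campaign mean plus 3 SD over all tested compounds, cut at about 24% in these data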;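 note: cytokine-independent growth of Ba/F3 cells driven by EpoR plus mutant JAK2; 0% = DMSO-treated cells and 100% = JAK inhibitor I control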
IEC-6 cytotox – IEC-6 cytotoxicity, counter-screen for KLF5 inhibitors; luminescence viability; 0.78% of 290,000 active; inhibition, % at 5 µM; AID 1825; in the data active = inhibition above about 22%;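 note: 0% = plate median of test compound wells and 100% = cytotoxic reference compound wells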
FID counter – displaces DNA intercalator in HCV helicase counter-screen; DNA fluorescent intercalator displacement, fluorescence; inhibition, % at 7.9 µM; 0.17% of 290,000 active; AID 1845; in the data active = inhibition above about 37%;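 note: 0% = vehicle and 100% = reference compound; higher means more ethidium bromide displaced from hairpin DNA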
KLF5 inh – kruppel-like factor 5 inhibition; DLD-1 KLF5 promoter-luciferase reporter, luminescence; inhibition, % at 5 µM; 0.23% of 290,000 active;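 active = inhibition above a per-plate limit of that plate's mean compound inhibition plus 3 SD, cut at about 60% in these data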;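 note: 0% = DMSO wells and 100% = LY294002 at 200 µM; higher means less KLF5 promoter-driven luciferase light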
The depositor's hits bear a star.

Results for Cc1cccc(-c2nc(NCCCN3CCOCC3)c3ccccc3n2)c1 ?
BaF3 parental: 3; GPR7 antag: 21; Ba/F3 V617F tox: -2; IEC-6 cytotox: 7; FID counter: 53*; KLF5 inh: -14

What do the screens show for `Cn1c2c(c(=O)[nH]c1=O)C(c1cccc(O)c1)C1=C(N2)c2ccccc2C1=O` (configuration not stated)?
BaF3 parental: 16; GPR7 antag: -6; Ba/F3 V617F tox: 35*; IEC-6 cytotox: 2; FID counter: 2; KLF5 inh: 2

How did Nc1cc(C(=O)O)ccc1N1CCCCC1 do in these assays?
BaF3 parental: 3; GPR7 antag: -8; Ba/F3 V617F tox: -2; IEC-6 cytotox: -3; FID counter: -10; KLF5 inh: -27

Results for CCOC(=O)CC1COCCN1C(=O)CCc1nnc(-c2ccsc2)o1 (configuration not stated) ?
BaF3 parental: 0; GPR7 antag: 16; Ba/F3 V617F tox: -5; IEC-6 cytotox: -4; FID counter: -13; KLF5 inh: -28

What do the screens show for `O=C(O)CC1S/C(=N/N=C/c2ccc([N+](=O)[O-])cc2)N(c2ccc(O)cc2)C1=O` (configuration not stated)?
BaF3 parental: 80*; GPR7 antag: -5; Ba/F3 V617F tox: 0; IEC-6 cytotox: -3; FID counter: -23; KLF5 inh: -8

Results for C=CCN(C(=O)c1cccc(C(F)(F)F)c1)C1(C(=O)Nc2ccccc2)CCN(C(C)C)CC1 ?
BaF3 parental: 11; GPR7 antag: 18*; Ba/F3 V617F tox: 6; IEC-6 cytotox: -5; FID counter: 10; KLF5 inh: -10

How did CCC(C)(C(=O)NC1CCCC1)N(Cc1cccs1)C(=O)Cc1cccs1 (configuration not stated) do in these assays?
BaF3 parental: 4; GPR7 antag: 42*; Ba/F3 V617F tox: 1; IEC-6 cytotox: -6; FID counter: -29; KLF5 inh: 3

Results for COc1cccc(C(=O)N2CCN(C(=O)c3ccc(-c4ccccc4)cc3)CC2)c1OC ?
BaF3 parental: 6; GPR7 antag: -1; Ba/F3 V617F tox: -2; IEC-6 cytotox: -2; FID counter: -39; KLF5 inh: -11

What do the screens show for `CC[n+]1cccc(-c2nc3ccccc3s2)c1`?
BaF3 parental: 44*; GPR7 antag: -3; Ba/F3 V617F tox: 34*; IEC-6 cytotox: 4; FID counter: 3; KLF5 inh: -7

What do the screens show for `CC(C)NCC(O)COc1ccc(CCOCC2CC2)cc1` (configuration not stated)?
BaF3 parental: 6; GPR7 antag: 8; Ba/F3 V617F tox: 1; IEC-6 cytotox: 0; FID counter: 5; KLF5 inh: 5

What do the screens show for `COc1cccc(C(c2nnnn2CS(=O)(=O)c2ccc(C)cc2)N2CCN(C)CC2)c1OC` (configuration not stated)?
BaF3 parental: 2; GPR7 antag: 23; Ba/F3 V617F tox: -6; IEC-6 cytotox: 1; FID counter: 41*; KLF5 inh: -10

What do the screens show for `CC(=O)Nc1ccc(NC(=O)C(C)OC(=O)C2CC3C=CC2C3)cc1` (configuration not stated)?
BaF3 parental: 57*; GPR7 antag: -5; Ba/F3 V617F tox: 2; IEC-6 cytotox: -6; FID counter: -6; KLF5 inh: -18

Results for CC(=O)CN1C(=O)NC2(CCCc3ccccc32)C1=O (configuration not stated) ?
GPR7 antag: -10; IEC-6 cytotox: 0; FID counter: -1; KLF5 inh: -31

Results for CCCOc1ccc(CSc2nc3ccccc3[nH]2)cc1 ?
BaF3 parental: 44*; GPR7 antag: 4; Ba/F3 V617F tox: 5; IEC-6 cytotox: 8; FID counter: -4; KLF5 inh: -51

Results for CCN(CCC(=O)Nc1ccc(Br)c(C)c1)Cc1ccccc1 ?
BaF3 parental: 5; GPR7 antag: 6; Ba/F3 V617F tox: 0; IEC-6 cytotox: 2; FID counter: 12; KLF5 inh: -19

Results for C/C=C/c1ccc(OCC(=O)Nc2cc(C(F)(F)F)ccc2N2CCOCC2)c(OC)c1 ?
GPR7 antag: -6; IEC-6 cytotox: -4; FID counter: -10; KLF5 inh: -11

Results for Cc1sc2ncnc(N3CCN(CCOc4ccc(Cl)cc4)CC3)c2c1C ?
BaF3 parental: 31*; GPR7 antag: 5; Ba/F3 V617F tox: 11; IEC-6 cytotox: 6; FID counter: -3; KLF5 inh: -6

How did O=C(CN1CCOCC1)NNc1c2ccccc2nc2ccccc12 do in these assays?
BaF3 parental: 0; GPR7 antag: 9; Ba/F3 V617F tox: 0; IEC-6 cytotox: -2; FID counter: 14; KLF5 inh: -46

How did COC(=O)C1C(=O)c2c([nH]c(C(=O)OC3CCCC3)c2C)CC1C (configuration not stated) do in these assays?
BaF3 parental: 0; GPR7 antag: -3; Ba/F3 V617F tox: 0; IEC-6 cytotox: 3; FID counter: -11; KLF5 inh: -120

What do the screens show for `C[n+]1ccccc1COc1ccc(C(C)(C)C)cc1`?
BaF3 parental: 68*; GPR7 antag: 1; Ba/F3 V617F tox: 73*; IEC-6 cytotox: 0; FID counter: 5; KLF5 inh: 0

How did COc1cc(Nc2nc(-c3ccccc3)c3cc(C)ccc3n2)cc(OC)c1OC do in these assays?
BaF3 parental: 4; GPR7 antag: -20; Ba/F3 V617F tox: 1; IEC-6 cytotox: -1; FID counter: -4; KLF5 inh: 0

What do the screens show for `Cc1ccc(C2(CCN)CCOC(C(C)C)C2)cc1` (configuration not stated)?
BaF3 parental: 3; GPR7 antag: 4; Ba/F3 V617F tox: -3; IEC-6 cytotox: -2; FID counter: 7; KLF5 inh: 21

Results for COc1ccc(C(=O)Nc2ccc(N3CCN(C(=O)c4cccs4)CC3)cc2)cc1Br ?
GPR7 antag: 4; IEC-6 cytotox: -5; FID counter: -37; KLF5 inh: 6

What do the screens show for `Fc1ccccc1CSc1nncn1NCc1cccs1`?
BaF3 parental: 0; GPR7 antag: 19*; Ba/F3 V617F tox: -5; IEC-6 cytotox: -6; FID counter: -12; KLF5 inh: -70

How did Cc1ccccc1NC(=O)NC1(C(=O)N2CCN(C)CC2)CCCCC1 do in these assays?
GPR7 antag: -8; IEC-6 cytotox: 2; FID counter: 2; KLF5 inh: 5

What do the screens show for `Cc1cccc2sc(N(CCCN(C)C)C(=O)c3ccc(S(=O)(=O)N4CCc5ccccc5C4)cc3)nc12`?
GPR7 antag: 21; IEC-6 cytotox: -1; FID counter: 38*; KLF5 inh: -21

What do the screens show for `CCCCN(C)C(=O)CCCc1c[nH]c2ccccc12`?
BaF3 parental: 10; GPR7 antag: 19*; Ba/F3 V617F tox: 4; IEC-6 cytotox: -7; FID counter: -31; KLF5 inh: -86

What do the screens show for `O=C(c1ccncc1)N(Cc1cc2ccccc2[nH]c1=O)C1CCCCC1`?
BaF3 parental: 29*; GPR7 antag: -1; Ba/F3 V617F tox: 40*; IEC-6 cytotox: 8; FID counter: -24; KLF5 inh: 22

Assay outcomes (PubChem)
